# Data taken from publication PMC9911399, “Two distinct binding modes provide the RNA-binding protein RbFox with extraordinary sequence specificity”.
# Substitutions are numbered along the chain they refer to; changes in the protein carry UniProt numbers. Over roughly 16,000 sequences, “ka relative to ugcaugu” has its median near 0.096; the highest 2% begin near 0.35. This excerpt belongs to a sample that is enriched for the highest values.
# B1: AUUCCUA (DNA:RNA)
# RNA: GGGAGACCGGAAUUCAGAUUGUCCAUUCCUAUUAAAUCCCGUCGUAGCCACCA
# DNA 1: CAATCTGAATTCCGGTCTCCC
# DNA 2: TGGTGGCTACGACGGGATT
# B2: ACGGGGG (DNA:RNA)
# RNA: B1 RNA with U26C, U27G, C28G, C29G, U30G, A31G
# DNA 1: CAATCTGAATTCCGGTCTCCC
# DNA 2: TGGTGGCTACGACGGGATT
# B3: UCCUCGU (DNA:RNA)
# RNA: B1 RNA with A25U, U26C, U27C, C28U, U30G, A31U
# DNA 1: CAATCTGAATTCCGGTCTCCC
# DNA 2: TGGTGGCTACGACGGGATT
# B4: GUACUCA (DNA:RNA)
# RNA: B1 RNA with A25G, U27A, C29U, U30C
# DNA 1: CAATCTGAATTCCGGTCTCCC
# DNA 2: TGGTGGCTACGACGGGATT
# B5: CACUACA (DNA:RNA)
# RNA: B1 RNA with A25C, U26A, U27C, C28U, C29A, U30C
# DNA 1: CAATCTGAATTCCGGTCTCCC
# DNA 2: TGGTGGCTACGACGGGATT
# B6: UUAGGGA (DNA:RNA)
# RNA: B1 RNA with A25U, U27A, C28G, C29G, U30G
# DNA 1: CAATCTGAATTCCGGTCTCCC
# DNA 2: TGGTGGCTACGACGGGATT
# B7: AGCCGCU (DNA:RNA)
# RNA: B1 RNA with U26G, U27C, C29G, U30C, A31U
# DNA 1: CAATCTGAATTCCGGTCTCCC
# DNA 2: TGGTGGCTACGACGGGATT
# B8: GCUCAAC (DNA:RNA)
# RNA: B1 RNA with A25G, U26C, C29A, U30A, A31C
# DNA 1: CAATCTGAATTCCGGTCTCCC
# DNA 2: TGGTGGCTACGACGGGATT
# B9: UCGCGAA (DNA:RNA)
# RNA: B1 RNA with A25U, U26C, U27G, C29G, U30A
# DNA 1: CAATCTGAATTCCGGTCTCCC
# DNA 2: TGGTGGCTACGACGGGATT
# B10: UGACUUG (DNA:RNA)
# RNA: B1 RNA with A25U, U26G, U27A, C29U, A31G
# DNA 1: CAATCTGAATTCCGGTCTCCC
# DNA 2: TGGTGGCTACGACGGGATT
# B11: AUCCGCU (DNA:RNA)
# RNA: B1 RNA with U27C, C29G, U30C, A31U
# DNA 1: CAATCTGAATTCCGGTCTCCC
# DNA 2: TGGTGGCTACGACGGGATT
# B12: AAGCAUG (DNA:RNA)
# RNA: B1 RNA with U26A, U27G, C29A, A31G
# DNA 1: CAATCTGAATTCCGGTCTCCC
# DNA 2: TGGTGGCTACGACGGGATT
# B13: AAGCAUC (DNA:RNA)
# RNA: B1 RNA with U26A, U27G, C29A, A31C
# DNA 1: CAATCTGAATTCCGGTCTCCC
# DNA 2: TGGTGGCTACGACGGGATT
# B14: AAGCAUA (DNA:RNA)
# RNA: B1 RNA with U26A, U27G, C29A
# DNA 1: CAATCTGAATTCCGGTCTCCC
# DNA 2: TGGTGGCTACGACGGGATT
# B15: GCAUGCC (DNA:RNA)
# RNA: GGGAGACCGGAAUUCAGAUUGUCCGCAUGCCUUAAAUCCCGUCGUAGCCACCA
# DNA 1: CAATCTGAATTCCGGTCTCCC
# DNA 2: TGGTGGCTACGACGGGATT
# B16: GCAUGCG (DNA:RNA)
# RNA: B15 RNA with C31G
# DNA 1: CAATCTGAATTCCGGTCTCCC
# DNA 2: TGGTGGCTACGACGGGATT
# B17: GCAUGCA (DNA:RNA)
# RNA: B15 RNA with C31A
# DNA 1: CAATCTGAATTCCGGTCTCCC
# DNA 2: TGGTGGCTACGACGGGATT
# B18: GUCCGCA (DNA:RNA)
# RNA: B1 RNA with A25G, U27C, C29G, U30C
# DNA 1: CAATCTGAATTCCGGTCTCCC
# DNA 2: TGGTGGCTACGACGGGATT
# B19: GAAUGCA (DNA:RNA)
# RNA: B15 RNA with C26A, C31A
# DNA 1: CAATCTGAATTCCGGTCTCCC
# DNA 2: TGGTGGCTACGACGGGATT
# B20: GCAUCCC (DNA:RNA)
# RNA: B15 RNA with G29C
# DNA 1: CAATCTGAATTCCGGTCTCCC
# DNA 2: TGGTGGCTACGACGGGATT
# B21: CGAUGCA (DNA:RNA)
# RNA: B15 RNA with G25C, C26G, C31A
# DNA 1: CAATCTGAATTCCGGTCTCCC
# DNA 2: TGGTGGCTACGACGGGATT
# B22: GCAUUAA (DNA:RNA)
# RNA: B15 RNA with G29U, C30A, C31A
# DNA 1: CAATCTGAATTCCGGTCTCCC
# DNA 2: TGGTGGCTACGACGGGATT
# B23: ACAUGCG (DNA:RNA)
# RNA: B15 RNA with G25A, C31G
# DNA 1: CAATCTGAATTCCGGTCTCCC
# DNA 2: TGGTGGCTACGACGGGATT
# B24: CCAUGCC (DNA:RNA)
# RNA: B15 RNA with G25C
# DNA 1: CAATCTGAATTCCGGTCTCCC
# DNA 2: TGGTGGCTACGACGGGATT
# B25: GCCUGCC (DNA:RNA)
# RNA: B15 RNA with A27C
# DNA 1: CAATCTGAATTCCGGTCTCCC
# DNA 2: TGGTGGCTACGACGGGATT
# B26: GAUUGCA (DNA:RNA)
# RNA: B15 RNA with C26A, A27U, C31A
# DNA 1: CAATCTGAATTCCGGTCTCCC
# DNA 2: TGGTGGCTACGACGGGATT
# B27: ACGCACA (DNA:RNA)
# RNA: B1 RNA with U26C, U27G, C29A, U30C
# DNA 1: CAATCTGAATTCCGGTCTCCC
# DNA 2: TGGTGGCTACGACGGGATT
# B28: GCCGUUU (DNA:RNA)
# RNA: B15 RNA with A27C, U28G, G29U, C30U, C31U
# DNA 1: CAATCTGAATTCCGGTCTCCC
# DNA 2: TGGTGGCTACGACGGGATT
# B29: UCGUGAC (DNA:RNA)
# RNA: B15 RNA with G25U, A27G, C30A
# DNA 1: CAATCTGAATTCCGGTCTCCC
# DNA 2: TGGTGGCTACGACGGGATT
# B30: UCACAUA (DNA:RNA)
# RNA: B1 RNA with A25U, U26C, U27A, C29A
# DNA 1: CAATCTGAATTCCGGTCTCCC
# DNA 2: TGGTGGCTACGACGGGATT
# B31: AUAUGCA (DNA:RNA)
# RNA: B15 RNA with G25A, C26U, C31A
# DNA 1: CAATCTGAATTCCGGTCTCCC
# DNA 2: TGGTGGCTACGACGGGATT
# B32: GGAUGCA (DNA:RNA)
# RNA: B15 RNA with C26G, C31A
# DNA 1: CAATCTGAATTCCGGTCTCCC
# DNA 2: TGGTGGCTACGACGGGATT
# B33: GUAUGCA (DNA:RNA)
# RNA: B15 RNA with C26U, C31A
# DNA 1: CAATCTGAATTCCGGTCTCCC
# DNA 2: TGGTGGCTACGACGGGATT
# Target: T1, RBFOX1 RRM RbFoxmut (Fox-RRM*) (Homo sapiens, UniProt Q9NWB1 109-208, R118D;E147R;N151S;E152T)
# T1 sequence: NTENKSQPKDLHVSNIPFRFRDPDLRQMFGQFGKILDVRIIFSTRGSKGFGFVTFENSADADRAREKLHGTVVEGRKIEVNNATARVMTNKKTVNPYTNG
# Experiment: EMSA; HiTS-Eq, 1 nM pool, 10 min; buffer printed only for the single-RNA assays: 10 mM Tris pH 7.5, 150 mM NaCl, 3.4 mM EDTA, 0.001% NP-40, 30 C
# Conditions: tags: His6 N-terminal (pET28a); label: 5' 32P
# Outline: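 Relative association constants, normalised to the cognate motif, were derived by comparing read counts of each RNA species with those of the control reaction. The RNA sequenced was the free fraction, separated by 8% native PAGE after a 10 min equilibration in 50 µL of 1 nM 5′-radiolabelled RNA (7 randomized nucleotides) with increasing concentrations of purified wild-type or mutant RbFox RRM.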
row,Binder,binding signal
1,B1,0.098 KA relative to UGCAUGU
2,B2,0.118 KA relative to UGCAUGU
3,B3,0.124 KA relative to UGCAUGU
4,B4,0.095 KA relative to UGCAUGU
5,B5,0.13 KA relative to UGCAUGU
6,B6,0.0529 KA relative to UGCAUGU
7,B7,0.0799 KA relative to UGCAUGU
8,B8,0.0746 KA relative to UGCAUGU
9,B9,0.105 KA relative to UGCAUGU
10,B10,0.272 KA relative to UGCAUGU
11,B11,0.121 KA relative to UGCAUGU
12,B12,0.715 KA relative to UGCAUGU
13,B13,0.196 KA relative to UGCAUGU
14,B14,0.0958 KA relative to UGCAUGU
15,B15,0.651 KA relative to UGCAUGU
16,B16,0.872 KA relative to UGCAUGU
17,B17,0.828 KA relative to UGCAUGU

row,Binder,binding signal
1,B18,0.107 KA relative to UGCAUGU
2,B19,1.03 KA relative to UGCAUGU
3,B20,0.142 KA relative to UGCAUGU
4,B21,0.158 KA relative to UGCAUGU
5,B22,0.141 KA relative to UGCAUGU
6,B23,0.139 KA relative to UGCAUGU
7,B24,0.19 KA relative to UGCAUGU
8,B25,0.176 KA relative to UGCAUGU
9,B26,0.171 KA relative to UGCAUGU
10,B27,0.105 KA relative to UGCAUGU
11,B28,0.0818 KA relative to UGCAUGU
12,B29,0.0717 KA relative to UGCAUGU
13,B30,0.112 KA relative to UGCAUGU
14,B31,0.208 KA relative to UGCAUGU
15,B32,0.24 KA relative to UGCAUGU
16,B33,0.574 KA relative to UGCAUGU
